Consider 14 compounds from ChEMBL document CHEMBL1961873, “Compounds: GSK PKIS; Assays: Nanosyn kinase panel” (2012).

For assay [1], the target named is Tyrosine-protein kinase Fyn (Homo sapiens) (UniProt P06241). The note with it: at 1 µM.
The target in assay [2] is Tyrosine-protein kinase HCK (Homo sapiens) (UniProt P08631). To be noted: at 0.1 µM.
For assay [3] the target is unchanged. To be noted: at 1 µM.
The target in assay [4] is Insulin-like growth factor 1 receptor (Homo sapiens) (UniProt P08069). To be noted: at 0.1 µM.
For assay [5] the target is unchanged. The note with it: at 1 µM.
Assay [6] has as its target Insulin receptor (Homo sapiens) (UniProt P06213). The note with it: at 0.1 µM.
The target is the same in assay [7]. To be noted: at 1 µM.
The target in assay [8] is Insulin receptor-related protein (Homo sapiens) (UniProt P14616). The note with it: at 0.1 µM.
Assay [9] shares this target. To be noted: at 1 µM.
The target of assay [10] is T1, Tyrosine-protein kinase ITK/TSK (Homo sapiens) (UniProt Q08881).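 Further: mean percent inhibition of ITK from the GSK PKIS screen.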
T1 sequence (whole entry): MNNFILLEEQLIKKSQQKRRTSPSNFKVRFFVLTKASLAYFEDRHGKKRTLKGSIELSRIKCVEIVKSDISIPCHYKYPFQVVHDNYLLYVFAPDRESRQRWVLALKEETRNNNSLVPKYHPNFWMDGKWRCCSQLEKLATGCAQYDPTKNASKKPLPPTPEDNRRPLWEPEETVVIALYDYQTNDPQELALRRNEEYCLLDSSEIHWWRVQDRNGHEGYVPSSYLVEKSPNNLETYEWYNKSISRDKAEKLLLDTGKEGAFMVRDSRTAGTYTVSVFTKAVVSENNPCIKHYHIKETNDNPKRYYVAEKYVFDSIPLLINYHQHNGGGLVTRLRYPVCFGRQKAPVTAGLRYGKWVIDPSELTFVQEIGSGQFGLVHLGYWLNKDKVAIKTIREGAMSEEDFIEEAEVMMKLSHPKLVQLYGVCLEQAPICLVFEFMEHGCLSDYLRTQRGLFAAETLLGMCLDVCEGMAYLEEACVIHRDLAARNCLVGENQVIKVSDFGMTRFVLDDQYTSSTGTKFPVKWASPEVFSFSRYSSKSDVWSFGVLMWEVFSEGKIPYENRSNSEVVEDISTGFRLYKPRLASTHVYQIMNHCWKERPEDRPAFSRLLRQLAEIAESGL
To be noted: at 0.1 µM.

Insulin receptor (Homo sapiens), sequence (P06213 28-758 limits assumed): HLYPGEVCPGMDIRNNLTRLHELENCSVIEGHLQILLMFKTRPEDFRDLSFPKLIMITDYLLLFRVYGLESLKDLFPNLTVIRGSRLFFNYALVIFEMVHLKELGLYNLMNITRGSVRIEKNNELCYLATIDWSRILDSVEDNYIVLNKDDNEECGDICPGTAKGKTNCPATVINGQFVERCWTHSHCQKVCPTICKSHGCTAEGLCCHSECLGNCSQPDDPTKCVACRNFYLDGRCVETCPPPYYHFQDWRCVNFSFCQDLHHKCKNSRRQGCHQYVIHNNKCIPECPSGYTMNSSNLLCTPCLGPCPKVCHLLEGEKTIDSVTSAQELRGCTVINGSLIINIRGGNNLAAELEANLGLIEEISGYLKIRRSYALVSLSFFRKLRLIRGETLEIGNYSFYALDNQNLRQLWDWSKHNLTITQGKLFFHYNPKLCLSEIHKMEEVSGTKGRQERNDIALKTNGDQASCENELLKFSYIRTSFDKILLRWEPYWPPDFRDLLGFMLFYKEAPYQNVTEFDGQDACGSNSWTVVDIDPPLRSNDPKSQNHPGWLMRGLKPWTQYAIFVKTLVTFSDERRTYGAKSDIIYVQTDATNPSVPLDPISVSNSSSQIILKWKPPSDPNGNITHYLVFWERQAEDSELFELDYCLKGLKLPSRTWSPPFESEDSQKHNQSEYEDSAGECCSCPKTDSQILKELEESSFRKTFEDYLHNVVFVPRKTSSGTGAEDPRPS
Insulin receptor (Homo sapiens), sequence (P06213 763-1382 limits assumed): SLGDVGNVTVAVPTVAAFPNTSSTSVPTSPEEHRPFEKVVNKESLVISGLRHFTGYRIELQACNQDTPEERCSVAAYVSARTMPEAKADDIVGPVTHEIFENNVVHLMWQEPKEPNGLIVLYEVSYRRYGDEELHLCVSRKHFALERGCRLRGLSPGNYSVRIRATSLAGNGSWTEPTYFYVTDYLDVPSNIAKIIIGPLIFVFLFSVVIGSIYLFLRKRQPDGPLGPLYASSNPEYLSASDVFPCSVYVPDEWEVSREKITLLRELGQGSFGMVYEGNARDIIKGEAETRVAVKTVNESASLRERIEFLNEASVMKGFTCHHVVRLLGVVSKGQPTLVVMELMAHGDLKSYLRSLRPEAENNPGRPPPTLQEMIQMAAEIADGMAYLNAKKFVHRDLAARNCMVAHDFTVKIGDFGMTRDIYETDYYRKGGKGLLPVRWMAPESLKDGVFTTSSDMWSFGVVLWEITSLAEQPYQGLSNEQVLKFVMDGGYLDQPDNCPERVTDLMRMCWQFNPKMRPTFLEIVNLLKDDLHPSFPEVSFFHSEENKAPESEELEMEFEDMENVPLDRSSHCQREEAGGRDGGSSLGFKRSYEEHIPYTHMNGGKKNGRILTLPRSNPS
Insulin receptor-related protein (Homo sapiens), sequence (P14616 27-742 limits assumed): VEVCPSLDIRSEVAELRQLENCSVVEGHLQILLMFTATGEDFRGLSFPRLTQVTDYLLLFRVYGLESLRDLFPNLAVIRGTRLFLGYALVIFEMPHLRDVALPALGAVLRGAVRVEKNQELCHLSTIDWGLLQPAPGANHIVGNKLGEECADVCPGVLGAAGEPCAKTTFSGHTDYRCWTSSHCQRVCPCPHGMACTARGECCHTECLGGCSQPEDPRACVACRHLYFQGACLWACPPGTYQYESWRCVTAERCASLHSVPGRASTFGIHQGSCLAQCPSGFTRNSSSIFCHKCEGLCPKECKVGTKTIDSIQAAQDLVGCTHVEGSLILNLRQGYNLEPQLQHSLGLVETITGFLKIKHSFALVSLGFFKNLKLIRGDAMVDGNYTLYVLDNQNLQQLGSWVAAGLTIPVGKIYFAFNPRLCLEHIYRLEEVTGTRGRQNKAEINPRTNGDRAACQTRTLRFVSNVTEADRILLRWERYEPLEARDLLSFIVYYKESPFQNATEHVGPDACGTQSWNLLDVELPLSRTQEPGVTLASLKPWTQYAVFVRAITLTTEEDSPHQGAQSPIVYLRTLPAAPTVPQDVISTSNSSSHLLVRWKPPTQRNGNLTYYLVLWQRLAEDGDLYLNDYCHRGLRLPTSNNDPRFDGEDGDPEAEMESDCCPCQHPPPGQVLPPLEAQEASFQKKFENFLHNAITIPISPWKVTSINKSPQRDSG
Insulin receptor-related protein (Homo sapiens), sequence (P14616 747-1297 limits assumed): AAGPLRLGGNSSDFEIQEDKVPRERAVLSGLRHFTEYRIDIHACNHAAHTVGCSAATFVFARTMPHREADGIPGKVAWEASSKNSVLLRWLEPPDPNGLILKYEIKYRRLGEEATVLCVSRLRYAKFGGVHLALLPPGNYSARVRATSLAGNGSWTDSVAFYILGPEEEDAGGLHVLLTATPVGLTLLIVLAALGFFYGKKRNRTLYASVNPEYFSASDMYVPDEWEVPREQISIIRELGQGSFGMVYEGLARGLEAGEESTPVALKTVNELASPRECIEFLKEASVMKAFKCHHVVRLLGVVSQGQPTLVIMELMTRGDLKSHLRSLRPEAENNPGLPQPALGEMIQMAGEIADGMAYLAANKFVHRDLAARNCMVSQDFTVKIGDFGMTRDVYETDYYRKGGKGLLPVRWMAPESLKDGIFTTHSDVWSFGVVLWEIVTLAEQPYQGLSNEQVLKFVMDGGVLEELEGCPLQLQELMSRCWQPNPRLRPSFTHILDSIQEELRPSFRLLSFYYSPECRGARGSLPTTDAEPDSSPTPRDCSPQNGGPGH
Insulin-like growth factor 1 receptor (Homo sapiens), sequence (P08069 31-736 limits assumed): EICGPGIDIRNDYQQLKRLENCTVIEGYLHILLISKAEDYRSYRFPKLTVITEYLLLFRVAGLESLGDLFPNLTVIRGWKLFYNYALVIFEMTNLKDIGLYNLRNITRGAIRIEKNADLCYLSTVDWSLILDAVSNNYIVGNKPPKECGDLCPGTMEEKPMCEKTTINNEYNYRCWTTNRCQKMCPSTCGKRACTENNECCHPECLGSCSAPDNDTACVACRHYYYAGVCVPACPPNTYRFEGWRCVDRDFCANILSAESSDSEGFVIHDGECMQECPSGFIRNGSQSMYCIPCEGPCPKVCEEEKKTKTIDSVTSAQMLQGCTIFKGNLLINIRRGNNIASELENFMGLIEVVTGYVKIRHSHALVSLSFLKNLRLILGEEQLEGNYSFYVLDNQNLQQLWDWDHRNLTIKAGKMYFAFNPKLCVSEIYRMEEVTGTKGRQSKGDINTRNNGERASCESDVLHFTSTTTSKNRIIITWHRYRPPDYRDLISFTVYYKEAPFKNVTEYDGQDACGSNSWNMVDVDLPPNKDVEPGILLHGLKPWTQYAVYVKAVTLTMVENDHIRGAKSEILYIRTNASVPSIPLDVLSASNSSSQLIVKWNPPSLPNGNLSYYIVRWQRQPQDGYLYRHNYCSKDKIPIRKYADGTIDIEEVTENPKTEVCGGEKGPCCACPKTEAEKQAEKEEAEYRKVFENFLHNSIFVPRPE
Insulin-like growth factor 1 receptor (Homo sapiens), sequence (P08069 741-1367 limits assumed): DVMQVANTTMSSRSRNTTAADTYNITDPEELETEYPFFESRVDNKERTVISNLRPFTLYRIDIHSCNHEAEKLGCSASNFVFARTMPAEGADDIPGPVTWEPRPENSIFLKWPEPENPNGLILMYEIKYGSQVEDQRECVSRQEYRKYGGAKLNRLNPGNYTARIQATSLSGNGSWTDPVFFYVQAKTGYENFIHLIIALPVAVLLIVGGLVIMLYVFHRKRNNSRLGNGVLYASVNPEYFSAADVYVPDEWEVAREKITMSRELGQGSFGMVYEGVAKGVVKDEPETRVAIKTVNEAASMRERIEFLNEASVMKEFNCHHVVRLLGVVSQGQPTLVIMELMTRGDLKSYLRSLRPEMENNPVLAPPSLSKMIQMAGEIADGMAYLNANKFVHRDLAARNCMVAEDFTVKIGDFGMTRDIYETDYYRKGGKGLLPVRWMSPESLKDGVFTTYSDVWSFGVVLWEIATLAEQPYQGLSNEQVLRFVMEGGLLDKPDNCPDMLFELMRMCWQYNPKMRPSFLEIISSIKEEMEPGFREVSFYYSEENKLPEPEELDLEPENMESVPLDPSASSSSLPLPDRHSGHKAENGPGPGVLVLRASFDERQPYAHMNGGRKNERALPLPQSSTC
Tyrosine-protein kinase HCK (Homo sapiens), sequence (P08631 2-526 limits assumed): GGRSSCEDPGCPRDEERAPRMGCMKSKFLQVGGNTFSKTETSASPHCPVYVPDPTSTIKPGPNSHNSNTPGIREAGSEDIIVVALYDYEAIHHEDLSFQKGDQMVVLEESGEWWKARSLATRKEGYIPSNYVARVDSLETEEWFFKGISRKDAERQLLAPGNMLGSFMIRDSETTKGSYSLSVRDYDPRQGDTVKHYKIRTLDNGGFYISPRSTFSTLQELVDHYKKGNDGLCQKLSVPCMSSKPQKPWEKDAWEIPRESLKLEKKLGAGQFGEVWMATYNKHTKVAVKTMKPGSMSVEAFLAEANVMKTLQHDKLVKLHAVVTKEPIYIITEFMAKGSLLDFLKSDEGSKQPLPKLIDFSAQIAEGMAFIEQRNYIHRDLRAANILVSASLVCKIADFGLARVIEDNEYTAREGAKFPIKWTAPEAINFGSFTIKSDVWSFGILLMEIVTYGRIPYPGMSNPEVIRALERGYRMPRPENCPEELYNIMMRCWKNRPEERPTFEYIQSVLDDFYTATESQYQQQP
Tyrosine-protein kinase Fyn (Homo sapiens), sequence (P06241 2-537 limits assumed): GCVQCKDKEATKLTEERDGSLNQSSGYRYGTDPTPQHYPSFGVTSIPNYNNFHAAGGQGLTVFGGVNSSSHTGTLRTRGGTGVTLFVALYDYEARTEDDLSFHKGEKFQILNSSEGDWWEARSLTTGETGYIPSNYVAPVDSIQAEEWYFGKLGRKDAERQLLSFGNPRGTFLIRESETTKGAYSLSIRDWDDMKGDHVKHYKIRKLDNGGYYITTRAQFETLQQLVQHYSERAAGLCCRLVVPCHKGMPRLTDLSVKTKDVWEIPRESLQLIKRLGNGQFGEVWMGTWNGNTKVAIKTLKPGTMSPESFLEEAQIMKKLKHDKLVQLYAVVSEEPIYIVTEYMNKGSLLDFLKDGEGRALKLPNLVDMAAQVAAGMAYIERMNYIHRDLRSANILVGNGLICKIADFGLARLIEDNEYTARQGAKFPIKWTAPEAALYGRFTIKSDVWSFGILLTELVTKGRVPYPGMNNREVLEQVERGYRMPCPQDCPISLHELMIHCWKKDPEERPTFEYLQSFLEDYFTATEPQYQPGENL

One may read the inhibition as the relative decrease from the control value, in per cent. For the compound `CCc1cccc(CC)c1/C=C/c1cncc(C(=O)NC)c1`, the inhibition was found to be 3.44% in assay [1]; 5.19% in assay [2]; 10% in assay [3]; 3.36% in assay [4]; 3.86% in assay [5]; 1.7% in assay [6]. Further, the inhibition came to 1.65% in assay [7], 5.5% in [8], 2.06% in assay [9] and 0.83% in assay [10].
Take `O=C1Nc2ccc(I)cc2C1=Cc1cc(Br)c(O)c(Br)c1`: the inhibition was found to be 6.7% in [1]; 6.42% in [2]; 8.5% in [3]; 5.43% in assay [4]; 2.95% in [5]; 6.33% in assay [6]. Besides, the inhibition in assay [7] came out at 5.95%; in assay [8], 0.52%; in assay [9], 2.5%; in [10] it was 1.48%.
For the compound `COc1cc(Nc2ncc(-c3ccccc3)o2)cc(OC)c1OC`, the inhibition in assay [1] is 37.5%; in assay [2], 3.3%; in [3] it was 31.2%; in assay [4] it was 1.91%; in [5], 2.07%; in [6] it was 4.48%. Moreover, the inhibition in assay [7] is -0.22%; in [8], -2.58%; in assay [9] it was -1.95%; in [10] it was -0.21%.
For the compound `COc1cc(Nc2ncc3c(C)nc(-c4cccc(Oc5ccccc5)c4)n3n2)cc(OC)c1OC`, the inhibition in [1] came to 8.45%; in assay [2], 3.59%; in assay [3] it was 5.25%; in assay [4] it was 3.82%; in assay [5], 5.13%; in assay [6] it was 5.22%. Also, the inhibition in assay [7] amounted to 8.16%; in assay [8], 2.99%; in [9], 3.66%; in assay [10], 0.96%.
For the compound `COc1cc2ncn(-c3cc(OCc4cccs4)c(C(N)=O)s3)c2cc1OC`, the inhibition in [1] was 10.6%; in assay [2] it was 4.48%; in [3], 23.4%; in assay [4], -8.52%; in [5], -6.38%; in assay [6], -0.44%. In addition, the inhibition in assay [7] is 2.03%; in assay [8], 0.43%; in assay [9], 1.63%; in assay [10] it was -1%.
Turning to `O=C1Nc2ccccc2/C1=C/Nc1ccc(-n2cncn2)cc1`, the inhibition amounted to 7.09% in assay [1]; 5.82% in [2]; 11.7% in assay [3]; 10.8% in assay [4]; 16.7% in assay [5]; 9.38% in [6]. The inhibition came out at 14.8% in assay [7], 2.54% in [8], 5.98% in assay [9] and 1.26% in assay [10].
`CN(C)CCOc1ccc(-c2cc(-c3ccc4c(c3)CCC4=NO)c(-c3ccncc3)o2)cc1`: the inhibition in [1] was 8%; in assay [2], -2.29%; in assay [3], 2.91%; in [4], -3.2%; in assay [5], 0.2%; in assay [6], 3.17%. The inhibition in assay [7] was 1.94%; in assay [8], -1.33%; in assay [9] it was -1.94%; in assay [10], -1.36%.
In the case of `Fc1ccc(-c2ncn(C3CCNCC3)c2-c2ccnc(Oc3ccc(F)c(F)c3)n2)cc1`, the inhibition in [1] was -4.44%; in assay [2], 5.11%; in assay [3] it was 4.68%; in assay [5] it was -4.9%; in assay [6] it was -2.06%; in [7] it was 0.24%. Besides, the inhibition in [8] is 3.04%; in assay [9], 2.75%; in assay [10], -3.95%.
On to `C#Cc1cccc(Nc2ncnc3ccc(OCCCCNCCS(C)(=O)=O)cc23)c1`, for which the inhibition is 2.18% in [1]; 11.1% in assay [2]; 20.5% in [3]; -0.58% in assay [4]; -2.48% in assay [5]; 8.82% in assay [6]. Moreover, the inhibition in [7] is 4.34%; in assay [8], 2.65%; in assay [9], 2.49%; in assay [10] it was -1.95%.
Regarding `CS(=O)(=O)CCNCc1ccc(-c2ccc3ncnc(Nc4ccc(OCc5ccccc5)c(Br)c4)c3c2)o1`, the inhibition was 1.37% in assay [1]; 7.33% in [2]; 10.2% in assay [3]; -5.4% in assay [5]; 2.87% in assay [6]; 1.17% in assay [7]. In addition, the inhibition is 2.56% in assay [8], 2.95% in [9] and -4.12% in assay [10].
Take `O=C(Nc1n[nH]c2cc(-c3ccccc3)ccc12)C1CC1`: the inhibition amounted to 5.27% in [1]; 8.61% in assay [2]; 15.8% in [3]; 10.5% in assay [4]; 11.2% in assay [5]; 3.96% in [6]. Moreover, the inhibition in [7] came to 5.84%; in assay [8], 2.53%; in assay [9], 0.58%; in [10], 1.56%.
Regarding `CCN(CC)Cc1ccc(Nc2nccc(-c3cnn4ncccc34)n2)cc1`, the inhibition in assay [1] came out at 5.04%; in [2], 4.93%; in assay [3], 13.5%; in [4] it was 3.11%; in [5], 54.6%; in assay [6] it was 21.9%. In addition, the inhibition in assay [7] was 73.2%; in assay [8], 2.45%; in [9] it was 7.36%; in assay [10], -3.08%.
For `Cc1nnc(-c2ccc(C)c(-c3ccc(C(=O)NCc4ccc(Cl)cc4)cc3)c2)o1`, the inhibition in [1] was -1.62%; in assay [2], 4.39%; in assay [3] it was 5.02%; in assay [4], -3.42%; in assay [5] it was -3.35%; in assay [6], 5.65%. For the same compound, the inhibition in [7] was 6.19%; in assay [8], 1.93%; in [9], 1.98%; in assay [10], -2.09%.
For `CCC(=O)Nc1ccc(C)c(-c2ccc(C(=O)NCC3CC3)cc2)c1`, the inhibition worked out at 4.1% in [1]; 5.93% in assay [2]; 4.04% in assay [3]; 3.84% in [4]; 1.32% in assay [5]; 4.28% in assay [6]. Besides, the inhibition in [7] is 5.36%; in [8], 0%; in assay [9], 1.59%; in assay [10] it was -0.06%.
